# Data as given in PubChem BioAssay AID1981 (Southern Research Specialized Biocontainment Screening …, 2009).
# Out of some 2,200 compounds screened, about 480 (22%) were called active. How the calls were made is not given here. Not all results are given here. Entries with a potency or affinity are not part of this list.
# Experiment: S. Typhimurium GFP fluorescence modified counterscreen for PhoP regulon inhibitor project dose response (AID 1981)
# Conditions: 4 h; series mostly up to 150 µM
row,SMILES,outcome
1,CCCCCNS(=O)(=O)c1cc(C)ccc1OC,inactive
2,O=C1Nc2ccccc2C(O)(C(=O)N2CCCCC2)N1c1ccccc1 (stereo not given),inactive
3,Cc1cc(C2=NNC(=NC3CC3)SC2)c(C)n1Cc1ccco1,inactive
4,Cc1cccc(OCCCSc2nc3ccc(C)cc3[nH]2)c1,inactive
5,C=C(C)Cn1c(CCn2c3ccccc3c3ccccc32)n[nH]c1=S,inactive
6,N#C/C(=C\c1c(Cl)cccc1Cl)c1nc2ccccc2[nH]1,inactive
7,COCc1cc(C)nc(N2CCc3ccccc32)c1C#N,inactive
8,CCOc1ccc2nc(COC(=O)c3ccco3)c(C(C)=O)[n+]([O-])c2c1,inactive
9,COc1ccc2cc(C)c3nnc(SCC(=O)Nc4nc(-c5ccccc5)cs4)n3c2c1,inactive
10,CCOC(=S)SCC(=O)Nc1nc(-c2ccccc2)cs1,inactive
11,CN(C)CC(=O)Nc1nc(-c2ccccc2)cs1,inactive
12,Cc1ccc(C[n+]2cc(-c3ccc(Cl)cc3)n3c2CCC3)cc1,inactive
13,Cc1ccc(NC(=O)CCN2CCc3ccccc3C2)cc1,inactive
14,COc1ccc(-c2csc(NC(=O)C3CCCO3)n2)cc1 (stereo not given),inactive
15,CCCCCOC(=O)C1=C(C)Nc2nnnn2C1c1ccc(OC)c(OC)c1OC (stereo not given),inactive
16,Cc1ccc(Nc2nc(CSc3nnc(-c4ccc(F)cc4)n3C)cs2)cc1,inactive
17,CSc1cccc(NC(=O)COc2cccc3ccccc23)c1,inactive
18,COc1ccc(OC)c(NC(=S)NCCCN2CCOCC2)c1,inactive
19,COc1ccccc1NC(=S)NNC(=O)c1c(Cl)c(C)nn1C,inactive
20,C=CCN(CC=C)Cc1c[nH]c2ccccc12,inactive
21,Cc1cc(C)[n+](C2C3CC4CC(C3)CC2C4)o1 (stereo not given),inactive
22,Cc1cccc(-n2c(N)cc(=O)[nH]c2=S)c1C,inactive
23,CCOC(=O)c1c(N)ssc1=S,inactive
24,COc1cccc(C2Nc3ccccc3C(=O)N2O)c1O (stereo not given),inactive
25,O=C(OCCN1C(=O)c2ccccc2C1=O)c1ccc(S(=O)(=O)N2CCCCCC2)cc1,inactive

row,SMILES,outcome
1,O=C1c2ccccc2NC(c2ccc(-c3cccc(Cl)c3)o2)N1O (stereo not given),inactive
2,CCOC(=O)c1ccc2c(c1)C(=O)N(C1CCCCC1)C2=O,inactive
3,Cc1ccc([N+](=O)[O-])cc1NC(=O)CN(C(=O)c1ccc(Cl)cc1)C1CCCCC1,inactive
4,Cc1cc(NC(=O)c2ccccc2-c2ccccc2)ccc1Br,inactive
5,CN1c2ccccc2C(=O)NC1c1ccc([N+](=O)[O-])s1 (stereo not given),inactive
6,CCN(CC)Cc1c[nH]c2c(C(=O)OC)cccc12,inactive
7,O=C(C1CCN(C2CC(=O)N(Cc3ccccc3)C2=O)CC1)N1CCCCCC1 (stereo not given),inactive
8,N#Cc1c(N)n[nH]c1-c1cc2c([nH]1)CCCC2,inactive
9,O=C(NCc1ccco1)c1c2c(nc3ccccc13)CCC2,inactive
10,Cc1[nH]c2ccccc2c1C(=O)CN1CCSCC1,inactive
11,c1ccc(C2CNCc3c2ccc2ccccc32)cc1 (stereo not given),inactive
12,CCOc1ccc(CSC(CC(=O)O)C(=O)O)cc1 (stereo not given),inactive
13,O=C(CCN1C(=O)c2ccccc2S1(=O)=O)Nc1ccc2c(c1)OCCO2,inactive
14,CCOC(=O)c1cc2ccc(OC)c(OC)c2c(=O)s1,inactive
15,COc1cccc(NC(=O)CNC(=O)c2cccs2)c1,inactive
16,Cc1ccccc1Cn1nc(C)c(NC(=O)c2noc3c2CCc2ccccc2-3)c1C,inactive
17,O=C1C(c2ccc(F)cc2)N(Cc2ccc3c(c2)OCO3)C(=O)CN1C1CCCCCC1 (stereo not given),inactive
18,COc1ccc(NC2=NC3(CCCCC3)N=C(N)N2)cc1,inactive
19,CCOC(=O)c1c(C)[nH]c(C)c1C(=O)CSc1ncccn1,inactive
20,Cc1cccn2cc(CSc3nnc(Nc4ccc(C(C)C)cc4)s3)nc12,inactive
21,CC1CCN(C(=O)c2ccc3c(c2NCCO)C(=O)c2ccccc2C3=O)CC1,inactive
22,CSc1nsc(SCC(=O)Nc2ccc(C(C)=O)cc2)n1,inactive
23,CN(C(=O)/C=C/c1ccccc1)C1CCS(=O)(=O)C1 (stereo not given),inactive
24,Cc1cc(C)nc(N(C#N)C(C)C(=O)N(C)C)n1 (stereo not given),inactive
25,Cc1c(C)n(Cc2ccccc2)c2ncnc(N)c12,inactive

row,SMILES,outcome
1,O=c1[nH]c(CN2CC=C(c3ccccc3)CC2)nc2cc(C(F)(F)F)ccc12,inactive
2,COc1ccccc1Nc1nc(NCc2ccco2)c2ccccc2n1,inactive
3,COc1ccc(Nc2nc(-c3cccc([N+](=O)[O-])c3)nc3ccccc23)cc1,inactive
4,BrC(=C\c1ccccc1)/C=N/N1CCN(c2ccccn2)CC1,inactive
5,C/C(CC(=O)Nc1ccc(Cl)c(C(F)(F)F)c1)=N\NC(=O)c1cccc(O)c1,inactive
6,N=c1n(CCO)c2ccccc2n1Cc1ccc(Cl)cc1,inactive
7,N=c1n(Cc2ccc(Cl)cc2)c2ccccc2n1CC(O)c1ccco1 (stereo not given),inactive
8,C#CCN1C(=O)C(O)(CC(=O)c2ccc(OC)c(OC)c2)c2ccccc21 (stereo not given),inactive
9,CCCCCCCCOC(=O)C1=C(C)Nc2nnnn2C1c1cccs1 (stereo not given),inactive
10,COc1ccc(Oc2ccccc2/C=N/O)cc1,inactive
11,COC(=O)c1ccc(COC(=O)c2ccccn2)cc1,inactive
12,CCNC(=S)NNC(=O)c1ccc(OC(F)F)cc1,inactive
13,CC(C)NC(=O)CSc1nc(N)c(NC(=O)c2ccccc2F)c(=O)[nH]1,inactive
14,Cc1cc(C)c2c(=O)[nH]c(SCC(=O)Nc3ccc(N(C)C)cc3)nc2n1,inactive
15,CCOC(=O)C1=C(C)NC(=S)NC1c1ccc(OC(=O)c2ccco2)cc1 (stereo not given),inactive
16,COc1ccc(NC2=NC(=S)N(c3cccc(C)c3)C23CCCCC3)cc1,inactive
17,O=C(O)/C=C/C(=O)Nc1cccc(C(F)(F)F)c1,inactive
18,Cc1cccc(NC(=O)c2ccc(Cn3cc(C(F)(F)F)ccc3=O)cc2)c1,inactive
19,CN(C)CC(C(=O)c1ccccc1)c1ccccc1 (stereo not given),inactive
20,Cc1ccc(C(=O)NCc2ccc(Cl)cc2)o1,inactive
21,Cc1ccc(C(=O)Nc2ccc3c(c2)OCO3)o1,inactive
22,CCCCCn1c(C(C)NC(=O)CCC)nc2ccccc21 (stereo not given),inactive
23,Cc1ccc2cccnc2c1NC(=S)NC(=O)c1ccccc1,inactive
24,O=C(NC(c1ccc(Cl)cc1)c1c(O)ccc2ccccc12)c1ccccc1 (stereo not given),inactive
25,O=C(CCc1ccccc1)Nc1nc2ccc(S(=O)(=O)N3CCOCC3)cc2s1,inactive
